Measured values published in PubChem BioAssay (NCATS).
Inconclusive results are not listed. The source made the active and inactive calls. The call rests on the fitted dose curve; in most records, active means well fitted curve in the direction sought with a large enough effect; inconclusive means small, poorly fitted or top-dose-only effect, or another doubt; inactive means no such curve, though single readings can be large; an effect the other way counts as inactive or inconclusive.

Tests used:
[1] = Quantitative highthroughput screen to assess conditional lethalithy of NOMO1 cells grown in RPMI1640 with untreated serum (RPMI+s) (AID 1963876); further: nearly all actives have a fitted effect of over 35% in size; further: potency means the concentration at half of the fitted maximal effect;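 on viability: 100% = DMSO wells and 0% = empty wells without cells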
Outline: (§1)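 Each medium arm—HPLM with 10% dialyzed FBS, or RPMI1640 with 5 mM glucose and 10% untreated or dialyzed FBS—was screened against an 11-point, 3-fold compound titration for 48 h at 37 °C, with CellTiter-Glo luminescence as endpoint.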

[2] = Quantitative highthroughput screen to assess conditional lethalithy of NOMO1 cells grown in RPMI1640 with dialyzed fetal bovine serum (RPMI+ds) (AID 1963877); further: nearly all actives have a fitted effect of over 30% in size; further: potency means the concentration at half of the fitted maximal effect;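 on viability: series mostly up to about 46 µM; 100% = DMSO control wells and 0% = empty wells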
Outline: as §1

[3] = Quantitative highthroughput screen to assess conditional lethalithy of NOMO1 cells grown in Human Plasma-Like Medium with dialyzed fetal bovine serum (HPLM+ds) (AID 1963878); further: nearly all actives have a fitted effect of over 35% in size; further: potency means the concentration at half of the fitted maximal effect;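 on viability: 100% = DMSO wells and 0% = empty wells on each plate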
Outline: as §1

[4] = Quantitative highthroughput screen to assess conditional lethalithy of P12 Ichikawa cells grown in Human Plasma-Like Medium with dialyzed fetal bovine serum (HPLM+ds) (AID 1963879); conditions: Potency: viability; further: nearly all actives have a fitted effect of over 35% in size; further: potency means the concentration at half of the fitted maximal effect; on viability: series mostly up to about 46 µM
Outline: as §1

[5] = Quantitative highthroughput screen to assess conditional lethalithy of P12 Ichikawa cells grown in RPMI1640 with dialyzed fetal bovine serum (RPMI+ds) (AID 1963880); conditions: Potency: P12-Ichikawa viability; further: nearly all actives have a fitted effect of over 35% in size; further: potency means the concentration at half of the fitted maximal effect;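 on viability: 100% = DMSO wells and 0% = empty wells on each plate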
Outline: as §1

[6] = Quantitative highthroughput screen to assess conditional lethalithy of P12 Ichikawa cells grown in RPMI1640 with untreated serum (RPMI+s) (AID 1963881); conditions: Potency: viability; further: nearly all actives have a fitted effect of over 35% in size; further: potency means the concentration at half of the fitted maximal effect;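 on viability: series mostly up to about 46 µM; 100% = DMSO wells and 0% = empty wells without cells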
Outline: as §1

[7] = Quantitative highthroughput screen to assess conditional lethalithy of SEM cells grown in Human Plasma-Like Medium with dialyzed fetal bovine serum (HPLM+ds) (AID 1963882); further: nearly all actives have a fitted effect of over 35% in size; further: potency means the concentration at half of the fitted maximal effect; on viability: series mostly up to about 46 µM
Outline: as §1

[8] = Quantitative highthroughput screen to assess conditional lethalithy of SEM cells grown in RPMI1640 with unreated serum (RPMI+s) (AID 1963883); further: nearly all actives have a fitted effect of over 35% in size; further: potency means the concentration at half of the fitted maximal effect;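 on viability: 100% = DMSO wells and 0% = empty wells without cells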
Outline: as §1

[9] = Quantitative highthroughput screen to assess conditional lethalithy of SEM cells grown in RPMI1640 with dialyzed fetal bovine serum (RPMI+ds) (AID 1963884); further: nearly all actives have a fitted effect of over 35% in size; further: potency means the concentration at half of the fitted maximal effect;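 on viability: series mostly up to about 46 µM; 100% = DMSO control wells and 0% = empty wells without cells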
Outline: as §1

[10] = Cellular viability qHTS for adrenocortical cancer (ACC) cell line SW-13 (AID 1963989); conditions: SW-13 ACC cells viability, CellTiter-Glo, 48 h; activity (max response): stronger effect = lower value;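 further: cells grown in serum-free medium with ITS supplement; on the % scale 0 is the no-effect control and ±100 the full control effect; nearly all actives have a fitted effect of over 65% in size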
Outline: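 Compound titrations (up to 46 uM final, in DMSO) were applied to SW-13 cells for 48 h at 37C/5% CO2. Reading used CellTiter-Glo after 20 min at room temperature; fitted curves yielded IC50 and efficacy.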

[11] = Cellular viability qHTS for adrenocortical cancer (ACC) cell line NCI-H295R (AID 1963990); further: nearly all actives have a fitted effect of over 60% in size; further: potency means the concentration at half of the fitted maximal effect
Outline: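 Readout: CellTiter-Glo luminescence, 20 min RT. Exposure: 48 h, 37C/5% CO2. Cells: NCI-H295R, ITS-DMEM serum-free. Range: up to 46 uM. Analysis: 4PL fit, IC50 plus efficacy.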

CN1[C@H]2CC[C@H]1CC(OC(=O)c1c[nH]c3ccccc13)C2 (stereo partly drawn)
inactive: Potency [1] | Potency [2] | Potency [3] | Potency [4] | Potency [5] | Potency [6] | Potency [7] | Potency [8] | Potency [9]

Cc1cc(CS(=O)(=O)c2ccccc2)cc(OCc2ccc(CN3CCC[C@H]3CO)cc2)c1
active: Potency [1] 1050 nM | Potency [2] 1320 nM | Potency [3] 662 nM | Potency [4] 743 nM | Potency [5] 1180 nM | Potency [6] 1050 nM | Potency [7] 590 nM | Potency [8] 332 nM | Potency [9] 526 nM

Cc1cc(OCCCc2c(C(=O)O)n(Cc3cccnc3)c3c(-c4c(COc5ccc(N6CCN([S+](C)(=O)[O-])CC6)cc5)nn(C)c4C)cccc23)cc(C)c1Cl
inactive: Potency [1] | Potency [2] | Potency [3] | Potency [4] | Potency [5] | Potency [6] | Potency [7]
active: Potency [9] 18700 nM

Cn1cc(-c2ccc3ncc(Cc4ccc5ncccc5c4)n3n2)cn1
active: Potency [7] 8330 nM | Potency [8] 9350 nM | Potency [9] 10500 nM
inactive: Potency [1] | Potency [2] | Potency [3] | Potency [4] | Potency [5] | Potency [6] | activity (max response) [10] 2.95% | Potency [11]

Cc1coc2c1C(=O)C(=O)c1c-2ccc2c(C)cccc12
inactive: Potency [1] | Potency [2] | Potency [3] | Potency [4] | Potency [5] | Potency [6] | Potency [7] | Potency [9]

CN(C)CCC=C1c2ccccc2COc2ccc(CC(=O)O)cc21
inactive: Potency [1] | Potency [2] | Potency [3] | Potency [4] | Potency [5] | Potency [6] | Potency [7] | Potency [9]

CCNC(=O)[C@H]1O[C@@H](n2cnc3c(N)nc(NCCc4ccc(CCC(=O)O)cc4)nc32)[C@H](O)[C@H]1O
inactive: Potency [1] | Potency [2] | Potency [3] | Potency [4] | Potency [5] | Potency [6] | Potency [7] | Potency [9]

NC(=O)c1ccc(-c2nc(-c3ccc4c(c3)OCO4)c(-c3ccccn3)[nH]2)cc1
inactive: Potency [1] | Potency [2] | Potency [3] | Potency [4] | Potency [5] | Potency [6] | Potency [7] | Potency [8] | Potency [9] | activity (max response) [10] -5.02% | Potency [11]

CC(C)c1ccc2oc3nc(N)c(C(=O)O)cc3c(=O)c2c1
inactive: Potency [1] | Potency [2] | Potency [3] | Potency [4] | Potency [5] | Potency [6] | Potency [7] | Potency [8] | Potency [9] | Potency [11]

C[C@@H]1[C@H](C)CC[C@]2(C(=O)O)CC[C@]3(C)C(=CC[C@@H]4[C@@]5(C)CC[C@H](O)C(C)(C)[C@H]5CC[C@]43C)[C@@H]12
inactive: Potency [1] | Potency [2] | Potency [3] | Potency [4] | Potency [5] | Potency [6] | Potency [7] | Potency [9]

Cc1ccc2c(c1)C(=O)[C@]1(O)CCN(c3ccccc3)C1=N2
inactive: Potency [1] | Potency [2] | Potency [3] | Potency [4] | Potency [5] | Potency [6] | Potency [7] | Potency [8] | Potency [11]

Cn1cc(-c2ccc3nnc(C(F)(F)c4ccc5ncccc5c4)n3n2)cn1
inactive: Potency [1] | Potency [2] | Potency [3] | Potency [4] | Potency [5] | Potency [6] | Potency [7] | Potency [8] | Potency [9] | activity (max response) [10] 3.57% | Potency [11]

Cc1cc(-c2nnc3n2CCCCC3)c(C)n1-c1ccccc1
inactive: Potency [1] | Potency [2] | Potency [3] | Potency [4] | Potency [5] | Potency [6] | Potency [7] | Potency [9]

C=C(C)[C@@H]1CC[C@]2(C(=O)O)CC[C@]3(C)[C@H](CC[C@@H]4[C@@]5(C)CC[C@H](O)C(C)(C)[C@@H]5CC[C@]43C)[C@@H]12
inactive: Potency [1] | Potency [2] | Potency [3] | Potency [4] | Potency [5] | Potency [6] | Potency [7] | activity (max response) [10] 19.8% | Potency [11]

COc1ccc(-n2c(C)c([N+](=O)[O-])c3ccc(O)cc32)cc1
inactive: Potency [1] | Potency [2] | Potency [3] | Potency [4] | Potency [5] | Potency [6] | Potency [7] | Potency [8] | Potency [9] | activity (max response) [10] 3.14% | Potency [11]

O=C(O)c1cccc(-c2noc(-c3ccccc3F)n2)c1
inactive: Potency [1] | Potency [2] | Potency [3] | Potency [4] | Potency [5] | Potency [6] | Potency [7] | Potency [8] | Potency [9] | Potency [11]

COc1cc2c(cc1OC)C1CC(=O)C(CC(C)C)CN1CC2 (stereo not drawn)
inactive: Potency [1] | Potency [2] | Potency [3] | Potency [4] | Potency [5] | Potency [6] | Potency [7] | Potency [8] | Potency [9] | Potency [11]

Cc1ccccc1C(=O)Nc1ccc(C(=O)N2CCCC(O)c3cc(Cl)ccc32)c(C)c1 (stereo not drawn)
active: Potency [11] 16400 nM
inactive: Potency [1] | Potency [2] | Potency [3] | Potency [4] | Potency [5] | Potency [6] | Potency [7] | Potency [8] | Potency [9]

O=[N+]([O-])c1cn2c(n1)OC[C@@H](OCc1ccc(OC(F)(F)F)cc1)C2
inactive: Potency [1] | Potency [2] | Potency [3] | Potency [4] | Potency [5] | Potency [6] | Potency [7] | Potency [8] | Potency [9] | Potency [11]
